Laboratory results reported in PubChem BioAssay.
A number with no mark means an inactive call. For some of these results: Measured potencies and affinities stand elsewhere. Active and inactive are the calls of the source. Unless noted, no rule for the calls is given here.

Legend:
[1] = antimalarial activity against Dd2 strain (AID 2302;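 active = growth inhibition above 50% at the single 2 µM test dose, taken to imply half-maximal potency below 2 µM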;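 also: 0% = DMSO untreated growth and 100% = chloroquine plus artemisinin killed control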); details: P. falciparum Dd2 in RBCs, LDH growth readout, 72 h; at 2 µM; hits give high values
[2] = HepG2 cytotoxicity, primary screen, cytotoxicity control for P. falciparum antimalarial project, cell-based, ATP luminescence (AID 2303;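 active = inhibition above 50%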;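 also: 0% = DMSO wells and 100% = digitonin-killed cells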); details: HepG2 viability, 24-48 h, at 10 µM, hits give high values
[3] = biological target: L-lactate dehydrogenase (Plasmodium falciparum (isolate CDC / Honduras)) (UniProt Q27743); assay: PfLDH activity inhibition – cell lysate, 3D7 strain, counter-screen for P. falciparum growth inhibition project (AID 2304);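 also: 0% = vehicle and 100% = reference inhibitor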; details: P. falciparum 3D7 crude extract, LDH APAD/NBT absorbance; at 2 µM; hits give high values
L-lactate dehydrogenase (Plasmodium falciparum (isolate CDC / Honduras)), sequence (Q27743 whole entry, looked up): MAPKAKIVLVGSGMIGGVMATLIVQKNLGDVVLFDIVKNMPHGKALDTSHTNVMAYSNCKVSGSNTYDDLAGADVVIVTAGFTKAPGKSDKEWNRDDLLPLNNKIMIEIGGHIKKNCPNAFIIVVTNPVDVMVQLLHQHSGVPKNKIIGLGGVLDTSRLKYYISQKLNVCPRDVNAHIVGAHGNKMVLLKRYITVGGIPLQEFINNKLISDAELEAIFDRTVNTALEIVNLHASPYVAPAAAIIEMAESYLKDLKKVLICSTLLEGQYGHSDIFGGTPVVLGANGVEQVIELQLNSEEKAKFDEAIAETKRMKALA

[4] = inhibition of 3D7 malaria parasite growth – strain 3D7 (AID 2306);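 also: 0% = DMSO wells and 100% = chloroquine plus artemisinin control wells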; details: P. falciparum 3D7 erythrocytic growth, LDH absorbance, 72 h; at 2 µM; hits give high values
[5] = biological target: Calcium-dependent protein kinase 1 (Plasmodium falciparum (isolate 3D7)) (UniProt P62344); assay: PfCDPK1 kinase inhibitors, biochemical, TCAMS library (AID 1159585; cut-off not given, nearly all actives have IC50 up to about 0.98 µM;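 also: inhibitors leave more ATP so luminescence rises with inhibition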); details: recombinant PfCDPK1, Kinase-Glo ATP depletion luminescence
Calcium-dependent protein kinase 1 (Plasmodium falciparum (isolate 3D7)), sequence (P62344 whole entry, looked up): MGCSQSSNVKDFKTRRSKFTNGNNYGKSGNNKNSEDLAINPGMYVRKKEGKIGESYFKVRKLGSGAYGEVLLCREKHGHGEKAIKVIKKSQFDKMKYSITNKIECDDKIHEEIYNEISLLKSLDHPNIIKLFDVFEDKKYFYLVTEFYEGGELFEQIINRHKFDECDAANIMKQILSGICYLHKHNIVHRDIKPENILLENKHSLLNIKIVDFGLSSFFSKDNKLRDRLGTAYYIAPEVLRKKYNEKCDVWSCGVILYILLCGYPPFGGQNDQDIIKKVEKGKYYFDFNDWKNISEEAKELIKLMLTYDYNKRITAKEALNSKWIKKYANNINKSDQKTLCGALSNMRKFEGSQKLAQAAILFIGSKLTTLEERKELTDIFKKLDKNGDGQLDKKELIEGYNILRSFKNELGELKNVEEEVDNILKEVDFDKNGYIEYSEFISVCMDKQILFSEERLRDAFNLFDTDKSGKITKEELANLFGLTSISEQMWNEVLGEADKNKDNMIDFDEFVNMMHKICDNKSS

[6] = biological target: Plasmodium falciparum protein kinase 6 (PK6, PF3D7_1337100) (UniProt Q8IDW1); assay: PfPK6 kinase inhibitors, biochemical, TCAMS library (AID 1159586); details: recombinant PfPK6, Kinase-Glo ATP depletion luminescence
Plasmodium falciparum protein kinase 6 (PK6, PF3D7_1337100), sequence (Q8IDW1 1-305): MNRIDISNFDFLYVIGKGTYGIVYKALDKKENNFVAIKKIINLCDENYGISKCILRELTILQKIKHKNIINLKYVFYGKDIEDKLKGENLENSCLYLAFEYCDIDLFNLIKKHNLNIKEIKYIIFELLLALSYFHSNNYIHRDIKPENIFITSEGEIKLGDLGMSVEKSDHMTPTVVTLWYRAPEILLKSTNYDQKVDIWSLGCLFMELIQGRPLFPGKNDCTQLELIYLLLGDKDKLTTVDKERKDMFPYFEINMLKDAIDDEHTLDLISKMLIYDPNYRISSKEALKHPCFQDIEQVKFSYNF

[7] = biological target: Protein kinase 7 (PK7), Plasmodium falciparum 3D7 (PF3D7_0213400) (UniProt Q7YTF7); assay: inhibition of Plasmodium PK7 catalytic activity – biochemical, TCAMS antimalarial set, Kinase-Glo luminescence (AID 1159587); details: recombinant PfPK7, Kinase-Glo ATP depletion luminescence
Protein kinase 7 (PK7), Plasmodium falciparum 3D7 (PF3D7_0213400), sequence (Q7YTF7 1-343): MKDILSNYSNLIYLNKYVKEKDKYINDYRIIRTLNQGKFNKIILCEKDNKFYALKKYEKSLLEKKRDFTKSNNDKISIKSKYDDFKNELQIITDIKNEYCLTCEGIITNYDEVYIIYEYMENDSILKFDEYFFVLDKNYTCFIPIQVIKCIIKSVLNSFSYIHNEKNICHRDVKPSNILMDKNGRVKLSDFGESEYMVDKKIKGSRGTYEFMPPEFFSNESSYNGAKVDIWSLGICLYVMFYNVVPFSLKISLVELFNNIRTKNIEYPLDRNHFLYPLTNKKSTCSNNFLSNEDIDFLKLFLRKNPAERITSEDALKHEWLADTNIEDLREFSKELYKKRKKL

[8] = biological target: Calcium-dependent protein kinase 4 (Plasmodium falciparum (isolate 3D7)) (UniProt Q8IBS5); assay: PfCDPK4 kinase inhibitors, biochemical, TCAMS library (AID 1159588; cut-off not given, nearly all actives have IC50 up to about 0.91 µM); details: recombinant PfCDPK4, Kinase-Glo ATP depletion luminescence
Calcium-dependent protein kinase 4 (Plasmodium falciparum (isolate 3D7)), sequence (Q8IBS5 whole entry, looked up): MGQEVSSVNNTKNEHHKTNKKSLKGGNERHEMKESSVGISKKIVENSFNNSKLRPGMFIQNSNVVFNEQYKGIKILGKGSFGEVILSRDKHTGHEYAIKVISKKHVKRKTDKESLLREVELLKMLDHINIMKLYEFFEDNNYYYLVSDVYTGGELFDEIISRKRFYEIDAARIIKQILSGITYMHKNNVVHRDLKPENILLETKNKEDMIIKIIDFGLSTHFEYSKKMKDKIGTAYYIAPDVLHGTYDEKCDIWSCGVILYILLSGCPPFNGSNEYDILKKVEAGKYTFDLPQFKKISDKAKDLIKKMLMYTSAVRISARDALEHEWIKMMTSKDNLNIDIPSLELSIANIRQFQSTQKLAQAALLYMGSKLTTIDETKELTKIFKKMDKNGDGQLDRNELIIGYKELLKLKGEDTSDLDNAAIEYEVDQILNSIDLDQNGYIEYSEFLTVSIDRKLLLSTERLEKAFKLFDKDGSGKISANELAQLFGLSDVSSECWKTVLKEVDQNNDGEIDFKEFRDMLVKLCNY

SMILES | growth inhibition [1] | inhibition [2] | inhibition [3] [%] | growth inhibition [4] | outcome [5] | outcome [6] | outcome [7] | outcome [8]
COc1ccc2nc(C)cc(NN=Cc3ccc([N+](=O)[O-])cc3)c2c1 | 70% (active) | -3% | -5 | 103% (active) | inactive | inactive | inactive | inactive
CCN1CCCC(Nc2ccnc3cc4ccccc4cc23)C1 (stereo not drawn) | 100% (active) | 38% | 2 | 101% (active) | inactive | inactive | inactive | inactive
O=C(/C=C/c1ccc(Cl)c(Cl)c1)NCCCCCN1CCC(NC(=O)Nc2ccc(F)cc2F)CC1 | 23% | 14% | 2 | 102% (active) | inactive | inactive | inactive | inactive
Oc1ccc(CCNc2nc(NCc3ccccc3-c3ccccc3)nc(N3CCCNCC3)n2)cc1 | 20% | 26% | -5 | 95% (active) | inactive | inactive | inactive | inactive
N#Cc1cccc(NC(=O)c2ccc(S(=O)(=O)NCC3CCCN3CC3CCCCC3)cc2)c1 (stereo not drawn) | 18% | 25% | 4 | 88% (active) | inactive | inactive | inactive | inactive
Nc1nc(N)c2c(ccc3c2ccn3CC2CC2)n1 | 3% | 46% | -4 | 96% (active) | inactive | inactive | inactive | inactive
Oc1ccc(Nc2nc(NCC3CCCO3)c3ccccc3n2)cc1 (stereo not drawn) | 57% (active) | 7% | 4 | 103% (active) | inactive | inactive | inactive | inactive
Cc1cccc2[nH]c(-c3cccc(-c4cccc(C(=O)NCCN5CCCC5)c4)c3)nc12 | 75% (active) | 21% | 1 | 100% (active) | inactive | inactive | inactive | inactive
CC(C)C[C@H](NC(=O)c1ccc(F)cc1)C(=O)N[C@H](/C=N/NC(=O)c1ccccc1)CCc1ccccc1 | 61% (active) | 1% | -2 | 92% (active) | inactive | inactive | inactive | inactive
N#Cc1cccc(C(=O)Nc2cccc(-c3ccc(C(=O)NCCCN4CCOCC4)cc3)c2)c1 | 21% | 21% | -8 | 96% (active) | inactive | inactive | inactive | inactive
CC(=O)c1cccc(NC(=O)N2CCCN(CCCCCNC(=O)/C=C/c3ccc(Cl)c(Cl)c3)CC2)c1 | 0% | 13% | -5 | 93% (active) | inactive | inactive | inactive | inactive
CN1CCCC1CCNCc1ccc(-c2ccc(CNCCc3ccccc3)cn2)cc1 (stereo not drawn) | 99% (active) | 25% | 2 | 101% (active) | inactive | inactive | inactive | inactive
CCCn1c(SCC(=O)Nc2cc(C(F)(F)F)ccc2Cl)n[nH]c1=O | 94% (active) | -6% | -2 | 96% (active) | inactive | inactive | inactive | inactive
CCc1cn2c3c(cc(C(=O)N[C@@H](Cc4cccc(F)c4)[C@H](O)CNC4CCOCC4)cc13)N(C)S(=O)(=O)CC2 | 97% (active) | -2% | -2 | 97% (active) | inactive | inactive | inactive | inactive
CCc1c(C)nc(-n2nc(C)cc2NC(=O)c2cccc3ccccc23)[nH]c1=O | 89% (active) | 39% | 1 | 98% (active) | inactive | inactive | inactive | inactive
O=C1Nc2cccc3c2C1(CCCCN1CCC(c2c(-c4ccccc4)[nH]c4ccccc24)CC1)CCC3 (stereo not drawn) | 33% | 18% | -1 | 84% (active) | inactive | inactive | inactive | inactive
COc1ccccc1-c1cccc(-c2cccc(NC(=O)c3ccc([N+](=O)[O-])o3)c2)n1 | 59% (active) | 78% (active) | -1 | 97% (active) | inactive | inactive | inactive | inactive
CCCC(CNCc1cccc(SC(F)(F)F)c1)CNc1cc(=O)c2ccccc2[nH]1 (stereo not drawn) | 87% (active) | 5% | 5 | 101% (active) | inactive | inactive | inactive | inactive
CCCCCCN(CCCCCC)CCCCNc1c2ccc(Cl)cc2nc2ccc(OC)cc12 | 94% (active) | 65% (active) | 1 | 100% (active) | inactive | inactive | inactive | inactive
CS(=O)(=O)NCCCNCc1ccc(-c2ccc(-c3nc4ccc(F)cc4[nH]3)s2)cc1 | 30% | 23% | 1 | 95% (active) | inactive | inactive | inactive | inactive
Nc1nc(N)c2c(Oc3cccc4ccccc34)cccc2n1 | 10% | 42% | 6 | 96% (active) | inactive | inactive | inactive | inactive

SMILES | growth inhibition [1] | inhibition [2] | inhibition [3] [%] | growth inhibition [4] | outcome [5] | outcome [6] | outcome [7] | outcome [8]
FC(F)(F)c1ccc2nc(-c3ccc(-c4ccc(CNCc5cnn(-c6ccccc6)n5)cc4)s3)[nH]c2c1 | 89% (active) | 27% | -2 | 100% (active) | inactive | inactive | inactive | inactive
Cc1cccc(C)c1CNc1ccnc2ccccc12 | 10% | 59% (active) | -1 | 92% (active) | inactive | inactive | inactive | inactive
CN(C)S(=O)(=O)c1ccc(Nc2nc(NCCC3C=NC=N3)nc3cc[nH]c(=O)c23)cc1 (stereo not drawn) | 63% (active) | 8% | 2 | 96% (active) | inactive | inactive | inactive | inactive
O=C(/C=C/c1ccc(Cl)cc1)NCCCCCN1CCC(c2c[nH]c3ccccc23)CC1 | 15% | 42% | 7 | 99% (active) | inactive | inactive | inactive | inactive
CC(=O)N(Cc1nc(-c2cc(Cl)c(Cl)s2)cs1)c1c(C)cccc1C | 95% (active) | 5% | 3 | 98% (active) | inactive | inactive | inactive | inactive
O=C(/C=C/c1ccc(I)cc1)NCCCCCN1CCC(c2c[nH]c3ccc(O)cc23)CC1 | 1% | 14% | 2 | 97% (active) | inactive | inactive | inactive | inactive
O=C(/C=C/c1ccc(Cl)c(Cl)c1)NCC1CCN(Cc2ccc(O)cc2)CC1 | -3% | 4% | 6 | 98% (active) | inactive | inactive | inactive | inactive
O=C1CCCN1CCCNCc1ccc(-c2cccc(-c3nc4ccccc4[nH]3)c2)cc1 | 0% | 19% | -5 | 96% (active) | inactive | inactive | inactive | inactive
CC(=O)Nc1ccc(CN2CCCN(c3cc(NC(=O)c4cccc(C)c4)ccn3)CC2)cc1 | 10% | -2% | -1 | 92% (active) | inactive | inactive | inactive | inactive
O=C(Cc1ccccc1)NC(c1ccccc1)c1ccc2cccnc2c1O (stereo not drawn) | 61% (active) | 49% | 3 | 89% (active) | inactive | inactive | inactive | inactive
CC1(C)N=C(N)N=C(N)N1OCCCOc1ccccc1Cl | 94% (active) | 64% (active) | 1 | 96% (active) | inactive | inactive | inactive | inactive
CN1CCN(CCCN(Cc2cccc(-c3ccc(CNC4CCCC4)cc3)c2)C(=O)/C=C/c2ccccc2)CC1 | 96% (active) | 62% (active) | -2 | 98% (active) | inactive | inactive | inactive | inactive
CC(=O)Nc1ccc(Cl)c(Cl)c1 | 98% (active) | 5% | 9 | 95% (active) | inactive | inactive | inactive | inactive
OC(c1ccc(Cl)cc1)(c1ccc(Cl)cc1)C(c1ccc(Cl)cc1)n1ccnc1 (stereo not drawn) | 100% (active) | 15% | -3 | 101% (active) | inactive | inactive | inactive | inactive
CSc1nc2cc3c(cc2n1C(=O)c1ccc(C)cc1)OCCO3 | -1% | -6% | -6 | 99% (active) | inactive | inactive | inactive | inactive
CS(=O)(=O)N1CC2(CCN(CCC(NC(=S)Nc3ccccc3)c3ccc(Cl)c(Cl)c3)CC2)c2ccccc21 (stereo not drawn) | 80% (active) | 24% | -1 | 98% (active) | inactive | inactive | inactive | inactive
CCC(NCc1ccc(-c2cncc(C(=O)NCC(C)C)c2)cc1)c1ccccc1 (stereo not drawn) | 8% | 14% | 2 | 86% (active) | inactive | inactive | inactive | inactive
Cc1noc(-c2ccc(NC[C@@H](C)NC[C@H](O)c3cccc(Cl)c3)cc2)n1 | 84% (active) | 11% | -1 | 97% (active) | inactive | inactive | inactive | inactive
Cc1nc2ccccn2c1C1(O)C(=O)Nc2c(Cl)cc(Cl)cc21 (stereo not drawn) | 62% (active) | -11% | -3 | 95% (active) | inactive | inactive | inactive | inactive
O=C(NC1CCN(CC2(c3ccc(Cl)cc3)CCCCC2)CC1)c1ccn[nH]1 | 96% (active) | -3% | 4 | 98% (active) | inactive | inactive | inactive | inactive
